Data published in the supplement of paper PMC10849652.
About 7,900 targets were measured; listed, in parts, are those with a hit and a random draw of the rest. About 0.6% of all pairs of compound and target were hits.

Columns and labels:
Experiment in all cases: log2 fold change, soluble protein after heating vs DMSO (PISA); higher = thermal stabilisation; K562 cells, 10 uM, 30 min; active = over 0.2 and 3.5 SD of the protein, either way, in both replicates (recomputed)
[1] = compound: C1=CC=C(C=C1)[C@H](COC2=CC3=C(C=C2)NC(=O)N3)NC(=O)C4=CC=CN(C4=O)CC5=CC(=C(C=C5)F)F
Method in brief: (§1)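 K562 cells at 2×10^6 cells/mL were given 10 μM compound for 30 min. Aliquots then went through 3 min of heating across 48°C-58°C, were pooled, and were extracted in PBS with 0.5% NP-40 at 4°C, and the supernatant after 21,000xg for 90 min was quantified by TMTpro 16plex LC-MS/MS with channel sums equalised. Thermal stability relative to control samples, from duplicates, is given as log2 fold change.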

[2] = compound: CC1=C(SC2=C1C(=N[C@H](C3=NN=C(N32)C)CC(=O)N)C4=CC=C(C=C4)Cl)C
Method in brief: as §1

[3] = compound: CC1=C2C(=CC=C1)N=C(N(C2=O)C3=CC=CC=C3C)CN4C=NC5=C(N=CN=C54)N
Method in brief: as §1

[4] = compound: Cc1sc2c(c1C)C(c1ccc(Cl)cc1)=N[C@@H](CC(=O)OC(C)(C)C)c1nnc(C)n1-2
Method in brief: as §1

[5] = compound: c1ccc([C@@H]2C[C@H]2NC2CCNCC2)cc1
Method in brief: as §1

Measured: log2 fold change

IKZF1 isoform 2 (UniProt Q13422)
inactive: [1] 0.335 | [2] 0.217 | [3] 0.052 | [4] -0.026 | [5] 0.061

MAGEA8 (UniProt P43361)
inactive: [1] 0.075 | [2] -0.035 | [3] 0.02 | [4] -0.119 | [5] 0.077

MICOS13 (UniProt Q5XKP0)
Chain of UniProt Q5XKP0 (Q5XKP0 whole entry, looked up): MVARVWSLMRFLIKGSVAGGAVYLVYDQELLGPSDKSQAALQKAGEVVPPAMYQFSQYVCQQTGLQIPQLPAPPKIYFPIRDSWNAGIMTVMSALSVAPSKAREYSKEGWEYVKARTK
inactive: [1] -0.018 | [2] 0.07 | [3] -0.032 | [4] 0 | [5] 0.003

MARCHF3 (UniProt Q86UD3)
inactive: [1] -0.096

LYN (UniProt P07948)
Chain of UniProt P07948 (P07948 whole entry, looked up): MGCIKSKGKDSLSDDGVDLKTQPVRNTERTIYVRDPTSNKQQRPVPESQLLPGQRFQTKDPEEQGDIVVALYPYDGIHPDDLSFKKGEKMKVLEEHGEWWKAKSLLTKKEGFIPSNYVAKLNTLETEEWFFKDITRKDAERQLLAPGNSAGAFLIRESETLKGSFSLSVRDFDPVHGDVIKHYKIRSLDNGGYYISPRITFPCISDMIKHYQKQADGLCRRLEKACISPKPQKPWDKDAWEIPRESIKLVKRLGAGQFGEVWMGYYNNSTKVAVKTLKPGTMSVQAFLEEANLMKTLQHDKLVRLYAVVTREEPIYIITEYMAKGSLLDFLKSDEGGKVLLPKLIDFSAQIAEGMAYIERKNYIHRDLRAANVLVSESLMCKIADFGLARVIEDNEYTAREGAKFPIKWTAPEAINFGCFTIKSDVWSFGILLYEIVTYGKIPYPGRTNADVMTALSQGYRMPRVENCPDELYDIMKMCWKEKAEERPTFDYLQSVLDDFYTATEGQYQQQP
inactive: [1] 0.035 | [2] 0.038 | [3] 0.013 | [4] 0.028 | [5] -0.043

LGALS8 isoform 2 (UniProt O00214)
Chain of UniProt O00214 (O00214 whole entry, looked up): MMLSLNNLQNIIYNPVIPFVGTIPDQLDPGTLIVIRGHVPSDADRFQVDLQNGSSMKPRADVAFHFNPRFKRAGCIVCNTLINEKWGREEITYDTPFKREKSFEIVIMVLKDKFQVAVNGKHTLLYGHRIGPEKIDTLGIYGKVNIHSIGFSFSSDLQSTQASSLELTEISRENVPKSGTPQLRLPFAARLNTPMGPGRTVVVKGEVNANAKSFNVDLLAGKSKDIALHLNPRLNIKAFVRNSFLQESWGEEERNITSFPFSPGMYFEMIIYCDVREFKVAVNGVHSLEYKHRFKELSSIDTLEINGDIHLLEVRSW
inactive: [1] -0.032 | [2] 0.011 | [3] -0.166 | [4] -0.022 | [5] -0.12

KIF3B (UniProt O15066)
inactive: [1] -0.068 | [2] -0.014 | [3] 0.028 | [4] 0.09 | [5] -0.054

MARCKS (UniProt P29966)
inactive: [1] 0 | [2] -0.046 | [3] -0.066 | [4] -0.065 | [5] 0.031

MIEN1 (UniProt Q9BRT3)
inactive: [1] 0.035 | [2] 0.101 | [3] 0.014 | [4] -0.097 | [5] 0.019

LDLRAP1 (UniProt Q5SW96)
inactive: [1] 0.055

IRAK4 (UniProt Q9NWZ3)
inactive: [1] -0.077 | [2] -0.006 | [3] 0.009 | [4] -0.012 | [5] -0.056

LIMD1 (UniProt Q9UGP4)
inactive: [1] 0.006 | [2] 0.004 | [3] -0.014 | [4] -0.005 | [5] 0.028

MAP3K7 (UniProt O43318)
inactive: [1] -0.085 | [2] 0.005 | [3] 0.11 | [4] 0.061 | [5] 0.023

KCT2 (UniProt Q8NC54)
inactive: [1] 0.046 | [2] 0.024 | [3] -0.01 | [4] -0.014 | [5] 0.028

KCTD10 (UniProt Q9H3F6)
inactive: [1] -0.014 | [2] -0.009 | [3] 0.007 | [4] -0.01 | [5] 0.03

KIF2C (UniProt Q99661)
Chain of UniProt Q99661 (Q99661 whole entry, looked up): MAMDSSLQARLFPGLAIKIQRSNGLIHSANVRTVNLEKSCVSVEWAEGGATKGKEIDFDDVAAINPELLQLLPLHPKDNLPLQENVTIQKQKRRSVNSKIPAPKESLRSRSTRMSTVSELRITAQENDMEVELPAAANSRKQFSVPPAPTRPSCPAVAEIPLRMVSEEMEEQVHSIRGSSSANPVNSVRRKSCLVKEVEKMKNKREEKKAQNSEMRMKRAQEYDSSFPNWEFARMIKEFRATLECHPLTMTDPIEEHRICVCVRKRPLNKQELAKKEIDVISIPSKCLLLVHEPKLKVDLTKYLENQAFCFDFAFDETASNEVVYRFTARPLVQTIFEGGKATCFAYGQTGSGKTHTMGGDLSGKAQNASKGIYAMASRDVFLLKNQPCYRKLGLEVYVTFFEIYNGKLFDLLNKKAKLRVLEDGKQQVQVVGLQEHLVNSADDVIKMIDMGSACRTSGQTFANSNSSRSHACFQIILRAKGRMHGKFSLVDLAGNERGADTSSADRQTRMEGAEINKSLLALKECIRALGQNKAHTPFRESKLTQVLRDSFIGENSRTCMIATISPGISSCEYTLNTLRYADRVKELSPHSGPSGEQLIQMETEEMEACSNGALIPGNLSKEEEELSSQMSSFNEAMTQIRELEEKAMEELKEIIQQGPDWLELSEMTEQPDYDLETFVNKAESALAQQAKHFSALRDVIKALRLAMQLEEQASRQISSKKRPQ
inactive: [1] -0.062 | [2] -0.021 | [3] 0.094 | [4] 0.002 | [5] -0.029

MDC1 (UniProt Q14676)
Chain of UniProt Q14676 (Q14676 whole entry, looked up): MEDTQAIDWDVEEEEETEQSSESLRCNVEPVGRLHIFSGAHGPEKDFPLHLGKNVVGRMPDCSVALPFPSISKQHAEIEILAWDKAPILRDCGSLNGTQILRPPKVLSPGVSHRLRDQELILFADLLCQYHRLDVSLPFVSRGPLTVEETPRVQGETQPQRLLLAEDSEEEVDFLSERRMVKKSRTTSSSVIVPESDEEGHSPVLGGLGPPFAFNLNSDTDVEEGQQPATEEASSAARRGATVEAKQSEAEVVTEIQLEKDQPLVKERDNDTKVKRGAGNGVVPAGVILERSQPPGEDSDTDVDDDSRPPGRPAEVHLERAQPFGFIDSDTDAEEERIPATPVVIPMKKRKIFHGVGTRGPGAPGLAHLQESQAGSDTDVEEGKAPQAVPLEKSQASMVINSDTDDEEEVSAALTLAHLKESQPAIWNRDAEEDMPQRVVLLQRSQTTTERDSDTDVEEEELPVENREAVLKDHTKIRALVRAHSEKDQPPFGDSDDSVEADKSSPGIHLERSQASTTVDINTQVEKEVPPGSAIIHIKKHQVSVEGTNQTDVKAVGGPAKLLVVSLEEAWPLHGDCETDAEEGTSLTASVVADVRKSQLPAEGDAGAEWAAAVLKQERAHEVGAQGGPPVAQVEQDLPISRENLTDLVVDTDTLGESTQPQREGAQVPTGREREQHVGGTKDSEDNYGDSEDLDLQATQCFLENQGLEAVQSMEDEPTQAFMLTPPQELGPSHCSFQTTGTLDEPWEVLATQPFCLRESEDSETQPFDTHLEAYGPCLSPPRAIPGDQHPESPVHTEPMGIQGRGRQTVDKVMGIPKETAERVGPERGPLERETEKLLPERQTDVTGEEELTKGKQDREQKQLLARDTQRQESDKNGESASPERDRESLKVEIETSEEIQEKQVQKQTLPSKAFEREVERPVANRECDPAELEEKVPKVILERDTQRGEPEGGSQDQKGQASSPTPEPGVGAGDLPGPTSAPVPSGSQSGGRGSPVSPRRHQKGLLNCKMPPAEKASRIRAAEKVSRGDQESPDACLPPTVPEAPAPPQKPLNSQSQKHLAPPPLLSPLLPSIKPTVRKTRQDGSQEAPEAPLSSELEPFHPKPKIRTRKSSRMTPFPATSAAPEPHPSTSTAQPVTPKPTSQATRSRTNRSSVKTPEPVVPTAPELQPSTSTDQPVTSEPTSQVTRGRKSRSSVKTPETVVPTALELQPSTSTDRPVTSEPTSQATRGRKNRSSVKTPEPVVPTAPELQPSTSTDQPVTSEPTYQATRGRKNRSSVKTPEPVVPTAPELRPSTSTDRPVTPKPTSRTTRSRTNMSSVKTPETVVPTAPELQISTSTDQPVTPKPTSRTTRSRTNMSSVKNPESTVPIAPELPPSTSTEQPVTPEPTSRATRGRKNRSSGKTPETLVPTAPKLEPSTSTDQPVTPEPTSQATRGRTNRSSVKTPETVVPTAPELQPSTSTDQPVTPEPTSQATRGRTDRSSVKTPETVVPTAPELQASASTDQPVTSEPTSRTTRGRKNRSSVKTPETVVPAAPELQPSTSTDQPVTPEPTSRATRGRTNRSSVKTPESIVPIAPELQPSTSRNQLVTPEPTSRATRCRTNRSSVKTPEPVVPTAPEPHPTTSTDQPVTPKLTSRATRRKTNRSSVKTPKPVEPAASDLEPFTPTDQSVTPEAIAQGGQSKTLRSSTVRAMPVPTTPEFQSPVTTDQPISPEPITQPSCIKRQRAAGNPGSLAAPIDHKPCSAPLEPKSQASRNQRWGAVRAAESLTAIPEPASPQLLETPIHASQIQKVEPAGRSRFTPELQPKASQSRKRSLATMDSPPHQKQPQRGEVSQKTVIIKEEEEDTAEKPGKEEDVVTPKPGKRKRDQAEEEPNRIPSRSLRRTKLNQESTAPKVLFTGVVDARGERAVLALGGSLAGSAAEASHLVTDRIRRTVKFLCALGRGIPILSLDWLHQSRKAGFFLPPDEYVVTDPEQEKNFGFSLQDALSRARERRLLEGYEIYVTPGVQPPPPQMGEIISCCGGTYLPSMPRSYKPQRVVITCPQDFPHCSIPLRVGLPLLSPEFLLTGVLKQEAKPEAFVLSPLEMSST
inactive: [1] -0.005 | [2] -0.045 | [3] -0.092 | [4] 0.068 | [5] 0.04

LPGAT1 (UniProt Q92604)
inactive: [1] -0.068 | [2] -0.136 | [3] -0.02 | [4] 0.086 | [5] 0.074

ILF3 (UniProt Q12906)
inactive: [1] 0.06

ILF3 isoform 7 (UniProt Q12906)
inactive: [1] 0.038 | [2] -0.061 | [3] -0.126 | [4] 0.194 | [5] 0.028

ITPRIP (UniProt Q8IWB1)
Chain of UniProt Q8IWB1 (Q8IWB1 whole entry, looked up): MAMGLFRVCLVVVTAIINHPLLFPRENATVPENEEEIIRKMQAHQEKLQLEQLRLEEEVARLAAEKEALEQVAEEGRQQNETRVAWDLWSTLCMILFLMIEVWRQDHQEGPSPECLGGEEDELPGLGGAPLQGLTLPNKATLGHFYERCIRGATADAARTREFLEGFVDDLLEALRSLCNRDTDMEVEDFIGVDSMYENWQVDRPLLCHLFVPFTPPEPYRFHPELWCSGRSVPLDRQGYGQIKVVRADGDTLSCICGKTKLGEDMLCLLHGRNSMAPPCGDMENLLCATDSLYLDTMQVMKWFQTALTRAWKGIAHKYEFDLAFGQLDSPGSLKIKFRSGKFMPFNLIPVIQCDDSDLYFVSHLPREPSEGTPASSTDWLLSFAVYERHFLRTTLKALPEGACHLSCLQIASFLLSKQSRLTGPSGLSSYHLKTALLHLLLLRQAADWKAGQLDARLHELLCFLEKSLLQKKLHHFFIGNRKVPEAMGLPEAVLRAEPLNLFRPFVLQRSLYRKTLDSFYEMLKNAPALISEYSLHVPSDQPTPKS
inactive: [1] -0.024 | [2] 0.096 | [3] 0.054 | [4] -0.081 | [5] 0.027

MAPK14 (UniProt Q16539)
Chain of UniProt Q16539 (Q16539 whole entry, looked up): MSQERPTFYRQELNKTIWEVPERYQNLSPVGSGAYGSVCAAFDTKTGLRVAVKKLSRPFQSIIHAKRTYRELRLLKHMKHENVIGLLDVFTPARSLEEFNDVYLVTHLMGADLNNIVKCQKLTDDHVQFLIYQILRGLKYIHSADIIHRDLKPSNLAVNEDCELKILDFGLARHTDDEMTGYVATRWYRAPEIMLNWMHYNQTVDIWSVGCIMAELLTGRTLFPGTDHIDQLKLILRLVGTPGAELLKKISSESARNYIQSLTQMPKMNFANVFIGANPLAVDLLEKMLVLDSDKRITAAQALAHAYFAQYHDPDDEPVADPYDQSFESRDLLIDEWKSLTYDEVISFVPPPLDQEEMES
inactive: [1] -0.01 | [2] 0.153 | [3] 0.061 | [4] -0.03 | [5] -0.089

LEO1 (UniProt Q8WVC0)
inactive: [1] -0.009 | [2] 0.046 | [3] -0.009 | [4] -0.016 | [5] -0.011

LSS (UniProt P48449)
inactive: [1] -0.077 | [2] 0.059 | [3] 0.127 | [4] -0.018 | [5] 0.087

MCCC2 (UniProt Q9HCC0)
inactive: [1] 0.029 | [2] 0.038 | [3] -0.027 | [4] -0.022 | [5] 0.026

IGFBP2 (UniProt P18065)
Chain of UniProt P18065 (P18065 whole entry, looked up): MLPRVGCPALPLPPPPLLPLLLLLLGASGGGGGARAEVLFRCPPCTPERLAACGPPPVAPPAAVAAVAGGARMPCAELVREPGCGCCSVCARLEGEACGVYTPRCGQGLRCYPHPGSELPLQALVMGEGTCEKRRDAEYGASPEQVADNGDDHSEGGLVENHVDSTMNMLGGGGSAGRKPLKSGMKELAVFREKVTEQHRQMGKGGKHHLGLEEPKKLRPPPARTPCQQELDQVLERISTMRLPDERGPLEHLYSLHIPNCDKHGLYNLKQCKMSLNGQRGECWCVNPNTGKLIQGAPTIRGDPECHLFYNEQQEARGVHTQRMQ
inactive: [1] -0.121 | [2] -0.101 | [3] 0.131 | [4] -0.295 | [5] 0.062
